Screens (PubChem)
KB-3-1 tox – kills parental KB-3-1 adenocarcinoma cells; Potency, µM (top dose mostly 46.1 µM), actives largely listed as cytotoxic; KB-3-1 viability, CellTiter-Glo ATP luminescence, 72 h; AID 1347075; 400,000 tested, 1.4% active; note: nearly all actives have a fitted effect of over 60% in size
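KB-3-1 cells, DMEM (no phenol red) + 10% FBS; compound by pin transfer, 72 h, 37 °C. Readout: CellTiter-Glo luminescence after 10 min. Data normalized, curve-fitted.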
HT1080 IDH1KD tx – toxicity to HT-1080 IDH1 knockdown cells (counter line); HT-1080 IDH1 knockdown viability, ATP luminescence, 48 h; Potency, µM (highest dose often 46.1 µM), for inactives: at the highest dose activity, negative = toxicity, actives largely listed as cytotoxic; 360,000 tested, 2% active;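 note: 0% = DMSO wells and -100% = cell-free medium wells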
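After a 2 h attachment period, IDH1KD HT-1080 cells took pin-transferred compound for 48 h at 37 °C; ATP-based luminescence after 10 min room-temperature reagent incubation reported viability.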
HT1080-NT tox – kills 2HG-producing HT-1080-NT fibrosarcoma cells. HT-1080-NT fibrosarcoma viability, CellTiter-Glo ATP luminescence, 48 h. Potency, µM (top dose mostly 46.1 µM), inactives show top-dose activity, negative = less viability, actives largely listed as cytotoxic. 360,000 tested, 1.6% active. AID 686970;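 note: NT is the 2HG producing partner of a matched IDH1 knockdown line; 0% = DMSO-treated cells and -100% = media-only wells without cells; nearly all actives have a fitted effect of over 55% in size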
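Viability by CellTiter-Glo luminescence after 48 h compound exposure at 37C of HT-1080-NT cells (750/well, RPMI, 5% FBS). % activity scaled between DMSO wells and medium-only wells, then curve-fitted and categorized by curve class.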
KB-V1 MDR tox – kills drug-selected multidrug resistant KB-V1 cells | KB-V1 MDR cells viability, CellTiter-Glo, 72 h | Potency, µM (highest dose often 46.1 µM), actives largely listed as cytotoxic | 400,000 tested, 3.4% active | AID 1347076; note: nearly all actives have a fitted effect of over 60% in size
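qHTS viability screen in drug-selected KB-V1 MDR cells: 72 h compound treatment at 37 degrees C, ATP luminescence end point.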
An asterisk follows results filed as active; i = inactive; ? = inconclusive; / = not tested or not shown; ! = a repeat was not active; [ ] = dose if it differs, or a comment. Shown are actives, neighbours in structure and some others; about 5.7% of the full set was active somewhere. Calls come from the whole dose curve; as a rule, active = well fitted curve in the direction sought with a large enough effect; inconclusive = small, poorly fitted or top-dose-only effect, or another doubt; inactive = no such curve, though single readings can be large; an effect the other way counts as inactive or inconclusive. Unless noted, % is set by controls: 0 for no effect and ±100 for the full control effect; potency is the fitted concentration of half-maximal effect.

SMILES	KB-3-1 tox	HT1080 IDH1KD tx	HT1080-NT tox	KB-V1 MDR tox
COc1ccc(-c2coc3cc4oc(=O)cc(C)c4cc23)cc1F	i	19%	11%	?
CC(C)c1ccc(C(=O)Nc2cc(-c3ccccc3F)nn2-c2ccccc2)cc1	i	/	/	i
OC(COc1ccc(Cl)cc1)CN1CCN(c2ccccn2)CC1 (stereo unspecified)	i	2%	6%	i
Cc1nn(C)c2c1c(C(F)(F)F)cc(=O)n2C(C)C(=O)NCCc1ccccc1 (stereo unspecified)	i	/	/	i
COc1ccc(N=C2SC(CC(=O)Nc3ccc(OC)cc3OC)C(=O)N2C)cc1 (stereo unspecified)	i	-3%	7%	18µM*
Cc1ccc(N/C=C(\C2OC(=O)c3ccccc32)[N+](=O)[O-])c(C)c1 (stereo unspecified)	i	0%	1%	i
Cc1cccc(NC(=S)N(C)Cc2cn(C)c3ccccc23)c1	i	-1%	-2%	?
COc1cc(Br)cc(/C=N/NC(=O)Cc2ccccc2)c1O	i	8.2µM*	18µM*	i
O=C(Nc1ccccc1C(=O)NC1CCCCC1)c1ccccc1	i	-13%	-7%	i
Cc1cccc2cc3c(N)c(C(=O)Nc4ccc(N5CCOCC5)cc4)sc3nc12	i	-1%	6%	i
CCCCNC(=O)CSc1nc2nc(C)c(Cc3ccccc3C)c(C)n2n1	i	/	/	i
O=C(Nc1ccc(C(=O)NC2CCCCC2)cc1)c1cccnc1	i	18µM*	?	i
CCc1ccccc1NC(=O)C(=O)NCCCN1CCOCC1	i	/	/	?
CCN(CC)c1ccc(/C=N/NC(=O)c2ccoc2C)c(O)c1	12µM*	5.2µM*	?	?
CC(=O)c1cccc(NC(=O)c2cccc3c(-c4cnn(C)c4)coc23)c1	i	18%	10%	?
C=C(C)Cc1c(C)c(C#N)c2nc3ccccc3n2c1N1CCCCC1	i	0%	6%	3.7µM*
Cc1c(-c2ccc(F)cc2)nc(N)c(C#N)c1-c1ccco1	i	13µM*	?	i
O=C(Nc1cccc(C(F)(F)F)c1)c1cc(CN2CCOCC2)on1	i	/	/	i
CCOc1ccc(CN(C)C(=O)[C@H](Cc2ccccc2)NC(=O)OCc2ccccc2)cc1OC	?	-21%	-1%	10µM*
O=C(N/N=C/c1c[nH]c2ccccc12)c1ccc2c(c1)OCCO2	i	21µM*	?	?
CCN(CC(=O)Nc1c(F)cccc1F)C(=O)c1ccc(S(=O)(=O)N2CCC(C)CC2)cc1	i	0%	5%	21µM*
S=C1NC2=C(CCC/C2=C\c2ccc(Cl)cc2)C(c2ccc(Cl)cc2)N1 (stereo unspecified)	i	-23%	?	i
CCCCN(Cc1ccccc1)S(=O)(=O)c1cc(Br)cc2c1N(C(C)=O)C(C)C2 (stereo unspecified)	i	?	?	21µM*
CN(CC(=O)Nc1ccc(S(=O)(=O)N2CCCC2)cc1)CC(=O)Nc1ccc(F)c(F)c1F	i	-22%	-23%	?
COC(=O)c1c(NC(=O)CCl)sc(C(=O)N2CCOCC2)c1C	?	18µM*	7.3µM*	?
SMILES	KB-3-1 tox	HT1080 IDH1KD tx	HT1080-NT tox	KB-V1 MDR tox
CCOC(=O)c1ccccc1NC(=O)CSc1nc2ncccc2o1	i	/	/	i
COc1cc(NC(=O)c2nccn2C)cc(C(=O)Nc2cccc(C(F)(F)F)c2)c1	i	?	?	4.1µM*!
CCOc1ccc(CCn2c(-c3ccco3)nc3ccccc3c2=O)cc1OCC	?	3.5µM*	?	7.3µM*
COc1ccccc1N1CCCSC1=Nc1ccccc1	i	1%	1%	i
CC(C)CC(N)c1csc(NC(=O)Nc2ccccc2C(C)(C)C)n1 (stereo unspecified)	?	?	?	23µM*
O=C(NCc1ccccc1)C(c1ccco1)N(C(=O)c1csnn1)c1ccccc1 (stereo unspecified)	i	-2%	0%	i
O=C(NCC1CCCO1)C(=Cc1cccc([N+](=O)[O-])c1)C(=O)NCC1CCCO1 (stereo unspecified)	?	?	16µM*	i
COC(=O)c1[nH]c2ccc(F)cc2c1NS(=O)(=O)c1ccc(OC)cc1	2.6µM*	?	5.2µM*	7.3µM*
O=[N+]([O-])c1ccc(O)c(C2CCCCC2)c1	?	16µM*	15µM*	?
Cc1ccc(CNC(=O)COCc2cc(-c3ccc4c(c3)OCO4)on2)cc1	i	/	/	i
O=C(Nc1nc(-c2cccs2)cs1)c1ccc([N+](=O)[O-])o1	6.5µM*	?	?	21µM*
O=S(=O)(c1cccc(C(F)(F)F)c1)N1CCN(c2nc(-c3ccccc3)nc3ccccc23)CC1	i	/	/	i
